HTR2A ag – activates the mouse 5-HT2A serotonin receptor | P35363 | CHO-K1 mHTR2A beta-arrestin complementation, luminescence; percent of 30 µM serotonin response | activation, % at 7.6 µM | actives 0.66% (n = 360,000) | AID 624169;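 active = activation above a run cutoff, the mean activation of all tested compounds plus 3 SD, cut at about 14% in these data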
HTR5A ag – HTR5A agonism, opioid heterodimer counter-screen; P47898; HTR5A agonist assay, luminescence, cell-based; activation, % at 9.3 µM; actives 0.61% (n = 340,000); AID 504692; in the data active = activation mostly above about 9.5%, no sharp cut-off; inactive = mostly below about 7.6%
HTR5A inv ag – counter-screen for OPRM1-OPRD1 inverse agonists: human HTR5A inverse agonism. HTR5A cell line, luminescence. actives 0.083% (n = 340,000). P47898. AID 504634. inhibition, % at 9.3 µM; in the data active = inhibition mostly above about 23%, no sharp cut-off; inactive = mostly below about 18%
MOR-DOR inv ag – mu-delta opioid heterodimer inverse agonism | P35372+P41143 | cell-based MOR-DOR heterodimer luminescence | inhibition, % at 9.3 µM | actives 0.21% (n = 340,000) | AID 504357; in the data active = inhibition above about 22%, passing the limit was not always enough
Target sequence (P35372 whole entry, looked up): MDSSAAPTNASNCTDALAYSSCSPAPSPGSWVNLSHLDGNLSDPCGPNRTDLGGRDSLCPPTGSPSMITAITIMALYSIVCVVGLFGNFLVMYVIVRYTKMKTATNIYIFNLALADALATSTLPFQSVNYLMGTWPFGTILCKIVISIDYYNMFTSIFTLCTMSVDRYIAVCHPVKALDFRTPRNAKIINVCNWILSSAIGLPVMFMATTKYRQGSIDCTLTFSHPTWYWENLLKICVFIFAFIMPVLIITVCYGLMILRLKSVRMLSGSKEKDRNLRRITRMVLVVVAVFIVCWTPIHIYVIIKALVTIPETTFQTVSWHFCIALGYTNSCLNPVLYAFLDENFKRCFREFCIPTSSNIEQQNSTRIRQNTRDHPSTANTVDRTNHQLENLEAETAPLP
Target sequence (P41143 whole entry, looked up): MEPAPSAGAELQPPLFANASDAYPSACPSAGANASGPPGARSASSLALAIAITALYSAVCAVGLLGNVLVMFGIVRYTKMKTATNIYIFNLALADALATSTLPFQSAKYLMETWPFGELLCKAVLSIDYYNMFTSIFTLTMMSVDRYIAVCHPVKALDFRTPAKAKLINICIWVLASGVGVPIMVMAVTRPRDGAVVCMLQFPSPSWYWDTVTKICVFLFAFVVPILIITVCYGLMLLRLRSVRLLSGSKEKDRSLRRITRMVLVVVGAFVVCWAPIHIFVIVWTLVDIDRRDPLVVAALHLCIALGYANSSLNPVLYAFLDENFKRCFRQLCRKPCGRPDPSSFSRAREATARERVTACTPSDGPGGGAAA
MOR-DOR ag – OPRM1-OPRD1 heterodimerization agonism; activation, % at 9.3 µM; P35372+P41143; AID 504326; actives 0.3% (n = 340,000); cells, luminescence
sPLA2-III inh – Inhibits HGIII-sPLA2 liposome hydrolysis, primary screen; Q9NZ20; QFRET BODIPY PC-A2 liposome hydrolysis, fluorescence; inhibition, % at 12.2 µM; actives 0.56% (n = 370,000); AID 743126;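 active = inhibition above mean plus 3 SD of compounds lying within the high and low control bounds, cut at about 19% in these data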
MOR-DOR ag conf – confirmation of human OPRM1-OPRD1 heterodimerization agonists; AID 504904; actives 45% (n = 830); shares compounds with MOR-DOR ag; cells, MOR-DOR heterodimerization, luminescence complementation; activation, % at 9.3 µM
HTR5A ag ctr2 – activates human HTR5A in OPRM1-OPRD1 agonist counter-screen. activation, % at 9.3 µM. shares compounds with MOR-DOR ag. HTR5A agonist counterscreen, cell luminescence. actives 8% (n = 830); in the data active = activation above about 17%
Each line names hits and unclear results; the compound was inactive in the other large screens (follow-up assays come after a bar, where shown); ! = not confirmed by another sample. A selection: hits, their analogues and other compounds. The true share with any hit is near 2.2%. Rule as the data show it, unless noted: active = activation above about 18%; inactive = the rest.

CN(C)C(CNC(C(=O)Nc1ccc([N+](=O)[O-])cc1Br)c1ccccc1)c1ccccc1 (stereo unspecified)	MOR-DOR ag 66 | MOR-DOR ag conf 79 | HTR5A ag ctr2 inactive
COc1cccc(C(=O)Nc2ccc3c(c2)C(=O)c2ccccc2C3=O)c1	MOR-DOR ag 38 | MOR-DOR ag conf 53 | HTR5A ag ctr2 inactive
C=CCN1C(c2ccccc2)=CS/C1=C(\C#N)c1nnc2n1CCCCC2	none
Cc1cccc(N2CCN(S(=O)(=O)c3ccc4c(c3)NC(=O)C(C)S4)CC2)c1C (stereo unspecified)	none
COc1ccc(C(=O)OCCN(C)C2CN(Cc3cn(Cc4cccc(F)c4)nn3)S(=O)(=O)C2)cc1OC (stereo unspecified)	none (no result: HTR2A ag, HTR5A ag, HTR5A inv ag, MOR-DOR inv ag, MOR-DOR ag)
CC(=O)Nc1ccc(NC(=O)C(=O)NCC(c2ccco2)N2CCc3ccccc3C2)cc1 (stereo unspecified)	MOR-DOR ag 21 | MOR-DOR ag conf 22 | HTR5A ag ctr2 inactive
COc1ccc(S[C@]2(C(=O)N3CCOCC3)CC(=O)N[C@@H]2c2ccc(OC)cc2)cc1	none (no result: HTR2A ag, HTR5A ag, HTR5A inv ag, MOR-DOR inv ag, MOR-DOR ag)
COc1ccc(CC2CCN(c3ncnc4sccc34)CC2)cc1	none (no result: HTR2A ag, HTR5A ag, HTR5A inv ag, MOR-DOR inv ag, MOR-DOR ag)
CC(C)(C)c1ccc(-c2cn(C[C@H](Cc3ccccc3)n3c(=O)c4ccccc4n3Cc3ccno3)nn2)cc1	none (no result: HTR2A ag, HTR5A ag, HTR5A inv ag, MOR-DOR inv ag, MOR-DOR ag)
Cc1ccc(Nc2nc(N/N=C/c3c[nH]c4ccccc34)nc(N3CCOCC3)n2)cc1	MOR-DOR ag 19 | MOR-DOR ag conf inactive | HTR5A ag ctr2 inactive
CCn1cc(CN2CCC(n3nccc3NC(=O)CCc3ccccc3)CC2)cn1	MOR-DOR ag 31 | MOR-DOR ag conf inactive | HTR5A ag ctr2 inactive
C#CCNC(=O)C[C@@H]1C(=O)N(CCc2ccc(Cl)cc2)C2=CCCCC[C@]21C(=O)OC	none (no result: HTR2A ag, HTR5A ag, HTR5A inv ag, MOR-DOR inv ag, MOR-DOR ag)
COc1ccc2[nH]c3c(c2c1)CCN[C@]31C(=O)N(Cc2cn(Cc3ccccc3)nn2)c2ccccc21	none (no result: HTR2A ag, HTR5A ag, HTR5A inv ag, MOR-DOR inv ag, MOR-DOR ag)
CC1=C(C(=O)Nc2nc3ccccc3s2)C(c2ccco2)C(C#N)=C(SCC(=O)NC2CCCCC2)N1 (stereo unspecified)	MOR-DOR ag 26 | MOR-DOR ag conf inactive | HTR5A ag ctr2 inactive
Cc1ccc(-c2nnc3n2CCCCC3)cc1	none
COc1ccc(NC(=O)c2cc3ccccc3o2)cc1S(=O)(=O)N1CCCCC1	MOR-DOR ag 21 | MOR-DOR ag conf inactive | HTR5A ag ctr2 inactive
CC(NCc1ccco1)C(=O)N1CCN(c2ccc(F)cc2)CC1 (stereo unspecified)	none (no result: HTR2A ag, HTR5A ag, HTR5A inv ag, MOR-DOR inv ag, MOR-DOR ag)
CNC(=O)/C(C#N)=C/c1ccc(-c2ccc(OC)cc2[N+](=O)[O-])o1	MOR-DOR ag 19 | MOR-DOR ag conf inactive | HTR5A ag ctr2 inactive
CCCn1ncc(CN2CCC(n3nccc3NC(=O)CCc3ccccc3)CC2)c1C	MOR-DOR ag 223 | MOR-DOR ag conf inactive | HTR5A ag ctr2 inactive
CN(C)C(CNC(=O)CCOc1ccccc1)c1ccco1 (stereo unspecified)	MOR-DOR ag 26 | MOR-DOR ag conf 24 | HTR5A ag ctr2 inactive
CCc1cc2c(nc1CC)CCCN2S(=O)(=O)c1ccc(C)cc1	none (no result: HTR2A ag, HTR5A ag, HTR5A inv ag, MOR-DOR inv ag, MOR-DOR ag)
CC(=O)Nc1cccc(NC(=O)Nc2ccc(C(C)=O)cc2)c1	none
O=C1NC(=Nc2ccccc2)S/C1=C\c1ccccc1	MOR-DOR ag 24 | MOR-DOR ag conf inactive | HTR5A ag ctr2 inactive
CCCOc1ccc(CNC(=O)C2CCN(c3nnc(N4CCCC4=O)s3)CC2)cc1	none
CN1CCN(Cc2nc3ccccc3c(=O)n2Cc2nc(-c3ccc4ccccc4c3)cs2)CC1	HTR5A ag 9.0, MOR-DOR ag 20! | MOR-DOR ag conf 49 | HTR5A ag ctr2 inactive
Cc1cccc(OCCC(=O)NCC(c2ccccc2)N(C)C)c1 (stereo unspecified)	MOR-DOR ag 28 | MOR-DOR ag conf 49 | HTR5A ag ctr2 inactive
Oc1ccc(Oc2ccc3c(C(F)(F)F)cc(C(F)(F)F)nc3n2)cc1	MOR-DOR ag 20 | MOR-DOR ag conf 82 | HTR5A ag ctr2 inactive
COc1ccc(-n2c(SCC(=O)Nc3cc(C)c(NC(=O)c4ccccc4)cc3OC)nnc2-c2ccccc2F)cc1	none (no result: HTR2A ag, HTR5A ag, HTR5A inv ag, MOR-DOR inv ag, MOR-DOR ag)
CN(C)C(CNC(=O)CCc1nc2ccccc2s1)c1ccccc1 (stereo unspecified)	MOR-DOR ag 33 | MOR-DOR ag conf inactive | HTR5A ag ctr2 inactive
COc1ccc(C(CNC(=O)CCOc2ccccc2)N(C)C)cc1 (stereo unspecified)	MOR-DOR ag 32 | MOR-DOR ag conf 361 | HTR5A ag ctr2 inactive
CN(C)C(CNC(C(=O)Nc1ccc(F)cc1)c1ccccc1)c1ccccc1 (stereo unspecified)	MOR-DOR ag 230 | MOR-DOR ag conf inactive | HTR5A ag ctr2 inactive
CCOC(=O)N1C(=O)C[C@](Sc2ccc(OC)cc2)(C(=O)N2CCN(C(C)=O)CC2)[C@H]1c1ccc(OC)cc1	none (no result: HTR2A ag, HTR5A ag, HTR5A inv ag, MOR-DOR inv ag, MOR-DOR ag)
COc1ccc(C(CNC(=O)c2cccc(NS(=O)(=O)c3ccccc3)c2)N(C)C)cc1 (stereo unspecified)	MOR-DOR ag 46 | MOR-DOR ag conf 29 | HTR5A ag ctr2 inactive
CC(=O)OCC(=O)C1(O)CCC2C3CC(C)C4=CC(=O)C=CC4(C)C3C(O)CC21C (stereo unspecified)	none (no result: HTR5A ag, HTR5A inv ag, MOR-DOR inv ag, MOR-DOR ag)
CCc1ccc(NC(=O)Nc2ccc3c(c2)N(C)C(=O)CS3)cc1	MOR-DOR ag 96 | MOR-DOR ag conf 55 | HTR5A ag ctr2 inactive
C[C@@H]1C=CCCO[C@]12C(=O)N(Cc1ccc(Br)cc1)c1cccc(Br)c12	none (no result: HTR2A ag, HTR5A ag, HTR5A inv ag, MOR-DOR inv ag, MOR-DOR ag)
CCOc1ccc(CN2CCN(CC(O)Cn3c4ccccc4c4ccccc43)CC2)cc1 (stereo unspecified)	none
CN1CCN(c2ccc(NC(=O)c3ccc(-c4ccc(Br)cc4)o3)cc2)CC1	HTR5A ag 17, MOR-DOR ag 345 | MOR-DOR ag conf 36 | HTR5A ag ctr2 inactive
Cc1cc(/C=C2\SC(=Nc3ccccc3)NC2=O)c(C)n1-c1ccc(S(N)(=O)=O)cc1	MOR-DOR ag 120 | MOR-DOR ag conf 140 | HTR5A ag ctr2 inactive
CCOc1ccc(S(=O)(=O)Nc2cccc(C(=O)NCC(c3ccccc3)N(C)C)c2)cc1 (stereo unspecified)	MOR-DOR ag 58 | MOR-DOR ag conf 52 | HTR5A ag ctr2 inactive
O=C(CSc1nnc(-c2ccc(Cl)cc2)n1-c1ccccc1)Nc1ccc2c(c1)OCCO2	none (no result: HTR2A ag, HTR5A ag, HTR5A inv ag, MOR-DOR inv ag, MOR-DOR ag)
CC1=CC(C)(C)N=C(Nc2nc(C)c3cc(C)cc(C)c3n2)N1	MOR-DOR ag 19 | MOR-DOR ag conf 21 | HTR5A ag ctr2 inactive

Bioassay records from PubChem.
